# Results reported in PMC8222333, “AsCas12a ultra nuclease facilitates the rapid generation of therapeutic cell medicines”.
# B1: CAAC (dsDNA)
# DNA 1: GCTATCTAGTGCTCAGTACGCACTGCAACAGGAAACTTCTGGCAGGACCAGGTCATGAGATCGGAAGAGCACACGTCTGAACTCCAGTCA
# DNA 2: TGACTGGAGTTCAGACGTGTGCTCTTCCGATCTCATGACCTGGTCCTGCCAGAAGTTTCCTGTTGCAGTGCGTACTGAGCACTAGATAGC
# RNA: AAUUUCUACUCUUGUAGAUAGGAAACUUCUGGCAGGACC
# B2: CAAG (dsDNA)
# DNA 1: GCTATCTAGTGCTCAGTACGCACTGCAAGAGGAAACTTCTGGCAGGACCAGGTCATGAGATCGGAAGAGCACACGTCTGAACTCCAGTCA
# DNA 2: TGACTGGAGTTCAGACGTGTGCTCTTCCGATCTCATGACCTGGTCCTGCCAGAAGTTTCCTCTTGCAGTGCGTACTGAGCACTAGATAGC
# RNA: AAUUUCUACUCUUGUAGAUAGGAAACUUCUGGCAGGACC
# B3: CAAT (dsDNA)
# DNA 1: GCTATCTAGTGCTCAGTACGCACTGCAATAGGAAACTTCTGGCAGGACCAGGTCATGAGATCGGAAGAGCACACGTCTGAACTCCAGTCA
# DNA 2: TGACTGGAGTTCAGACGTGTGCTCTTCCGATCTCATGACCTGGTCCTGCCAGAAGTTTCCTATTGCAGTGCGTACTGAGCACTAGATAGC
# RNA: AAUUUCUACUCUUGUAGAUAGGAAACUUCUGGCAGGACC
# B4: CACA (dsDNA)
# DNA 1: GCTATCTAGTGCTCAGTACGCACTGCACAAGGAAACTTCTGGCAGGACCAGGTCATGAGATCGGAAGAGCACACGTCTGAACTCCAGTCA
# DNA 2: TGACTGGAGTTCAGACGTGTGCTCTTCCGATCTCATGACCTGGTCCTGCCAGAAGTTTCCTTGTGCAGTGCGTACTGAGCACTAGATAGC
# RNA: AAUUUCUACUCUUGUAGAUAGGAAACUUCUGGCAGGACC
# B5: CACC (dsDNA)
# DNA 1: GCTATCTAGTGCTCAGTACGCACTGCACCAGGAAACTTCTGGCAGGACCAGGTCATGAGATCGGAAGAGCACACGTCTGAACTCCAGTCA
# DNA 2: TGACTGGAGTTCAGACGTGTGCTCTTCCGATCTCATGACCTGGTCCTGCCAGAAGTTTCCTGGTGCAGTGCGTACTGAGCACTAGATAGC
# RNA: AAUUUCUACUCUUGUAGAUAGGAAACUUCUGGCAGGACC
# B6: CACG (dsDNA)
# DNA 1: GCTATCTAGTGCTCAGTACGCACTGCACGAGGAAACTTCTGGCAGGACCAGGTCATGAGATCGGAAGAGCACACGTCTGAACTCCAGTCA
# DNA 2: TGACTGGAGTTCAGACGTGTGCTCTTCCGATCTCATGACCTGGTCCTGCCAGAAGTTTCCTCGTGCAGTGCGTACTGAGCACTAGATAGC
# RNA: AAUUUCUACUCUUGUAGAUAGGAAACUUCUGGCAGGACC
# B7: CAGA (dsDNA)
# DNA 1: GCTATCTAGTGCTCAGTACGCACTGCAGAAGGAAACTTCTGGCAGGACCAGGTCATGAGATCGGAAGAGCACACGTCTGAACTCCAGTCA
# DNA 2: TGACTGGAGTTCAGACGTGTGCTCTTCCGATCTCATGACCTGGTCCTGCCAGAAGTTTCCTTCTGCAGTGCGTACTGAGCACTAGATAGC
# RNA: AAUUUCUACUCUUGUAGAUAGGAAACUUCUGGCAGGACC
# B8: CAGC (dsDNA)
# DNA 1: GCTATCTAGTGCTCAGTACGCACTGCAGCAGGAAACTTCTGGCAGGACCAGGTCATGAGATCGGAAGAGCACACGTCTGAACTCCAGTCA
# DNA 2: TGACTGGAGTTCAGACGTGTGCTCTTCCGATCTCATGACCTGGTCCTGCCAGAAGTTTCCTGCTGCAGTGCGTACTGAGCACTAGATAGC
# RNA: AAUUUCUACUCUUGUAGAUAGGAAACUUCUGGCAGGACC
# B9: CAGG (dsDNA)
# DNA 1: GCTATCTAGTGCTCAGTACGCACTGCAGGAGGAAACTTCTGGCAGGACCAGGTCATGAGATCGGAAGAGCACACGTCTGAACTCCAGTCA
# DNA 2: TGACTGGAGTTCAGACGTGTGCTCTTCCGATCTCATGACCTGGTCCTGCCAGAAGTTTCCTCCTGCAGTGCGTACTGAGCACTAGATAGC
# RNA: AAUUUCUACUCUUGUAGAUAGGAAACUUCUGGCAGGACC
# B10: CAGT (dsDNA)
# DNA 1: GCTATCTAGTGCTCAGTACGCACTGCAGTAGGAAACTTCTGGCAGGACCAGGTCATGAGATCGGAAGAGCACACGTCTGAACTCCAGTCA
# DNA 2: TGACTGGAGTTCAGACGTGTGCTCTTCCGATCTCATGACCTGGTCCTGCCAGAAGTTTCCTACTGCAGTGCGTACTGAGCACTAGATAGC
# RNA: AAUUUCUACUCUUGUAGAUAGGAAACUUCUGGCAGGACC
# B11: CATT (dsDNA)
# DNA 1: GCTATCTAGTGCTCAGTACGCACTGCATTAGGAAACTTCTGGCAGGACCAGGTCATGAGATCGGAAGAGCACACGTCTGAACTCCAGTCA
# DNA 2: TGACTGGAGTTCAGACGTGTGCTCTTCCGATCTCATGACCTGGTCCTGCCAGAAGTTTCCTAATGCAGTGCGTACTGAGCACTAGATAGC
# RNA: AAUUUCUACUCUUGUAGAUAGGAAACUUCUGGCAGGACC
# B12: CCAA (dsDNA)
# DNA 1: GCTATCTAGTGCTCAGTACGCACTGCCAAAGGAAACTTCTGGCAGGACCAGGTCATGAGATCGGAAGAGCACACGTCTGAACTCCAGTCA
# DNA 2: TGACTGGAGTTCAGACGTGTGCTCTTCCGATCTCATGACCTGGTCCTGCCAGAAGTTTCCTTTGGCAGTGCGTACTGAGCACTAGATAGC
# RNA: AAUUUCUACUCUUGUAGAUAGGAAACUUCUGGCAGGACC
# B13: CCAC (dsDNA)
# DNA 1: GCTATCTAGTGCTCAGTACGCACTGCCACAGGAAACTTCTGGCAGGACCAGGTCATGAGATCGGAAGAGCACACGTCTGAACTCCAGTCA
# DNA 2: TGACTGGAGTTCAGACGTGTGCTCTTCCGATCTCATGACCTGGTCCTGCCAGAAGTTTCCTGTGGCAGTGCGTACTGAGCACTAGATAGC
# RNA: AAUUUCUACUCUUGUAGAUAGGAAACUUCUGGCAGGACC
# B14: CCAG (dsDNA)
# DNA 1: GCTATCTAGTGCTCAGTACGCACTGCCAGAGGAAACTTCTGGCAGGACCAGGTCATGAGATCGGAAGAGCACACGTCTGAACTCCAGTCA
# DNA 2: TGACTGGAGTTCAGACGTGTGCTCTTCCGATCTCATGACCTGGTCCTGCCAGAAGTTTCCTCTGGCAGTGCGTACTGAGCACTAGATAGC
# RNA: AAUUUCUACUCUUGUAGAUAGGAAACUUCUGGCAGGACC
# B15: CCAT (dsDNA)
# DNA 1: GCTATCTAGTGCTCAGTACGCACTGCCATAGGAAACTTCTGGCAGGACCAGGTCATGAGATCGGAAGAGCACACGTCTGAACTCCAGTCA
# DNA 2: TGACTGGAGTTCAGACGTGTGCTCTTCCGATCTCATGACCTGGTCCTGCCAGAAGTTTCCTATGGCAGTGCGTACTGAGCACTAGATAGC
# RNA: AAUUUCUACUCUUGUAGAUAGGAAACUUCUGGCAGGACC
# B16: CCCT (dsDNA)
# DNA 1: GCTATCTAGTGCTCAGTACGCACTGCCCTAGGAAACTTCTGGCAGGACCAGGTCATGAGATCGGAAGAGCACACGTCTGAACTCCAGTCA
# DNA 2: TGACTGGAGTTCAGACGTGTGCTCTTCCGATCTCATGACCTGGTCCTGCCAGAAGTTTCCTAGGGCAGTGCGTACTGAGCACTAGATAGC
# RNA: AAUUUCUACUCUUGUAGAUAGGAAACUUCUGGCAGGACC
# B17: CCGA (dsDNA)
# DNA 1: GCTATCTAGTGCTCAGTACGCACTGCCGAAGGAAACTTCTGGCAGGACCAGGTCATGAGATCGGAAGAGCACACGTCTGAACTCCAGTCA
# DNA 2: TGACTGGAGTTCAGACGTGTGCTCTTCCGATCTCATGACCTGGTCCTGCCAGAAGTTTCCTTCGGCAGTGCGTACTGAGCACTAGATAGC
# RNA: AAUUUCUACUCUUGUAGAUAGGAAACUUCUGGCAGGACC
# Target: dAsCas12a S542R (Acidaminococcus sp., UniProt U2UMQ6 1-1307, S542R;D908A;E993A;D1235A)
# Experiment: Spec-seq (native PAGE EMSA with sequencing of bound and unbound); 25 mM Tris-HCl pH 7.4, 150 mM KCl, 5 mM MgCl2, 10% glycerol, 1 mM DTT, 40 ng/uL salmon sperm DNA; 400 nM Cas12a, 480 nM crRNA, 50 nM library, 37 C 1 h; native PAGE at room temperature; high values mean tight binding
# Details: protein: recombinant
# 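Further: relative affinity from the bound to unbound sequence frequency ratio in Spec-seq.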
row,Binder,binding signal [lnKA]
1,B1,-8.83
2,B2,-8.58
3,B3,-8.59
4,B4,-8.06
5,B5,-8.05
6,B6,-8.68
7,B7,-8.93
8,B8,-8.95
9,B9,-8.98
10,B10,-8.61
11,B11,-8.56
12,B12,-8.66
13,B13,-8.4
14,B14,-8.95
15,B15,-8.87
16,B16,-7.57
17,B17,-8.62

# Target: d-enCas12a (Acidaminococcus sp., UniProt U2UMQ6 1-1307, E174R;S542R;K548R;D908A;E993A;D1235A)
# Experiment: as above
# Details: protein: recombinant
row,Binder,binding signal [lnKA]
1,B1,-5.54
2,B2,-5.75
3,B3,-5.72
4,B4,-2.71
5,B5,-1.94
6,B6,-4.44
7,B7,-5.81
8,B8,-5.94
9,B9,-5.82
10,B10,-5.67
11,B11,-5.39
12,B12,-5.83
13,B13,-5.65
14,B14,-5.72
15,B15,-5.81
16,B16,-5.17
17,B17,-5.74

# Target: d-enCas12a-Ultra (Acidaminococcus sp., UniProt U2UMQ6 1-1307, E174R;S542R;K548R;M537R;F870L;D908A;E993A;D1235A)
# Experiment: as above
# Details: protein: recombinant
row,Binder,binding signal [lnKA]
1,B1,-3.19
2,B2,-3.48
3,B3,-3.43
4,B4,-0.596
5,B5,-0.454
6,B6,-1.41
7,B7,-3.41
8,B8,-3.45
9,B9,-3.56
10,B10,-3.37
11,B11,-2.95
12,B12,-3.39
13,B13,-3.37
14,B14,-3.45
15,B15,-3.45
16,B16,-1.7
17,B17,-3.44
